Hits are enriched below; roughly 4.2% of the tested compounds scored in any of these assays.
ssDAF-12 act: S. stercoralis DAF-12 activation, primary screen; AID 652126; HEK293 ssDAF-12/GRIP1 lit1-tk-luc reporter, luminescence; % of 3 µM dafachronic acid response; 1% of 370,000 active; activation, % at 6.8 µM;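 active means activation above the mean over all tested compounds plus 3 SD, cut at about 0.9% in these data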
DAX1 StAR inh: blocks DAX1 repression of SF-1 activated StAR promoter. HEK293T StAR-luciferase reporter, SF-1/DAX-1 repression relief. inhibition, % at 6.8 µM. 1.1% of 370,000 active. AID 652010;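 active means inhibition above the mean over all tested compounds plus 3 SD, cut at about 3.6% in these data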;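 further: higher inhibition means more luminescence from relief of DAX-1 repression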
hgDAF12 agonist: hgDAF-12 agonism, primary luciferase screen; HEK293 GAL4-hgDAF12 UAS-luciferase reporter, agonist luminescence; normalized to butyrate control; activation, % at 6.8 µM; 1.8% of 370,000 active; AID 687014;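 active means activation above a cutoff set at the mean of all screened compounds plus 3 SD, cut at about 10% in these data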
SMARCA2 activ: increases SMARCA2 function in MMTV reporter cells. MG213 cells, MMTV-luciferase reporter, dexamethasone, overnight. AID 652017. activation, % at 9.1 µM. 1% of 370,000 active; in the data active means activation above about 7.8%
hcDAF-12 act: H. contortus DAF-12 activation, primary screen | HEK293 hcDAF-12 lit1-tk-luc reporter, luminescence; 0% DMSO, 100% Δ7-dafachronic acid | activation, % at 6.8 µM | 1.4% of 370,000 active | AID 652067;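 active means activation above the mean of all tested compounds plus 3 SD, cut at about 5.5% in these data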
SMARCA2 act conf: confirmation of SMARCA2 (BRM) function activators; shares compounds with SMARCA2 activ; MG213 cells, MMTV-luciferase with dexamethasone, luminescence, overnight; MG213 cells expressing E1A, Rb sequestered; DMSO wells 0%, reference activator 100%; activation, % at 9.1 µM; 30% of 3,500 active; AID 652260;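 active means activation above its plate's cutoff, the mean activation of tested wells plus 3 SD, cut at about 7.9% in these data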
VP16 Luc act: GAL4-VP16 reporter activation counter-screen. shares compounds with SMARCA2 activ. AID 686939. activation, % at 9.1 µM. HEK293 GAL4-VP16 pG5luc reporter, luciferase luminescence; scaled: DMSO wells 0%, SAHA wells 100%. 41% of 3,500 active;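 active means activation above the solvent-only control well mean plus 3 SD, averaged across control plates, cut at about 5.2% in these data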
Each line names hits and unclear results; the compound was inactive in the other large screens (follow-up assays come after a bar, where shown).

CCCCc1c(-c2ccc(OC)cc2)ncn1CCc1ccccc1OC	none
Cc1cc(C(=O)c2cccs2)c(N)s1	SMARCA2 activ 8.9 | SMARCA2 act conf inactive | VP16 Luc act inactive
Cc1ccc(-c2ccnc(=S)[nH]2)cc1	SMARCA2 activ 11 | SMARCA2 act conf inactive | VP16 Luc act inactive
Cc1ccc(NC(=O)c2ccccc2Cl)c(Cl)c1	hgDAF12 agonist 11, SMARCA2 activ 13 | SMARCA2 act conf 11 | VP16 Luc act 5.5
Cc1csc(NC(=O)c2ccc[nH]c2=O)n1	hgDAF12 agonist 11, SMARCA2 activ 9.1 | SMARCA2 act conf 13 | VP16 Luc act 9.8
Cc1ccc(CSc2nnc(-c3cc(-c4ccc(F)cc4)n[nH]3)n2N)cc1	none
O=C(NC1CCCC1)C1(C(=O)C2CC2)CC(c2ccccn2)=NO1 (stereo unspecified)	none
CCCCNc1ccc2c(c1)OC[C@H](C)NS2(=O)=O	none
C/C(=C\C(=S)Nc1ccccc1)Nc1cccc2ccccc12	none
O=c1oc(-c2ccc(O)c(O)c2)cc2cc(O)cc(O)c12	SMARCA2 activ 11, hcDAF-12 act 13 | SMARCA2 act conf 12 | VP16 Luc act 8.3
COc1ccc2c(c1)[C@@]1(OCCC=C[C@H]1C)C(=O)N2C/C=C(\C)CCC=C(C)C	none
CC1CCc2nn(CC(=O)NCCCN3CCCC3=O)cc2C1 (stereo unspecified)	SMARCA2 activ 8.7 | SMARCA2 act conf inactive | VP16 Luc act inactive
Nc1ccccc1C(=O)NCc1ccc(Cl)cc1	SMARCA2 activ 8.1 | SMARCA2 act conf inactive | VP16 Luc act inactive
O=C(c1cccc([N+](=O)[O-])c1)N(c1ccccn1)c1ccccn1	SMARCA2 activ 8.0 | SMARCA2 act conf inactive | VP16 Luc act inactive
O=C(CC1C(=O)CCCC1=O)c1ccccc1	SMARCA2 activ 8.6 | SMARCA2 act conf 8.1 | VP16 Luc act inactive
O=C(COC(=O)c1nc(Cl)c(Cl)c(Cl)c1Cl)NCc1ccccc1	SMARCA2 activ 21 | SMARCA2 act conf 53 | VP16 Luc act inactive
CCOC(=O)c1sc(NC(=O)Cc2ccc(F)cc2)nc1C	SMARCA2 activ 8.4 | SMARCA2 act conf inactive | VP16 Luc act inactive
Cn1cccc1CNC(=O)Nc1ccc(Cl)c(Cl)c1	none
O=C(/C=C/c1ccccc1[N+](=O)[O-])OCC(=O)c1ccccc1	SMARCA2 activ 10 | SMARCA2 act conf 8.0 | VP16 Luc act inactive
COc1ccc(OCc2cc(C(=O)N3C[C@@H](C)O[C@@H](C)C3)no2)c(Cl)c1	SMARCA2 activ 8.3 | SMARCA2 act conf inactive | VP16 Luc act inactive
COc1ccc(C(=O)Nc2ccccc2C(=O)N/N=C/c2ccncc2)cc1OC	SMARCA2 activ 8.5 | SMARCA2 act conf 18 | VP16 Luc act 6.0
COc1ccccc1C(=O)NCCCNc1ccc([N+](=O)[O-])cc1	none
CN1C(=O)c2cc(NC(=O)Nc3ccccc3)ccc2OC[C@H]2O[C@@H](CC(=O)NCC(F)(F)F)CC[C@@H]21	none
CCCCOCCCNC(=O)C[C@@H]1C(=O)N2CCCC3=C2[C@@]1(C(=O)OCC)CCC3	none
Cc1cccc(Cc2cnc(NC(=O)C3=NCCN3)s2)c1	none
CCC[C@H]1[C@@H](NC(=O)c2ccc(N(C)C)cc2)CC[C@@]23CCCN2C(=O)CCC[C@@H]13	none (no result: DAX1 StAR inh, SMARCA2 activ)
CC(=O)N1CCN(c2ccc(NCc3ccc(F)cc3)cc2)CC1	none
COc1cccc(-c2ccc(SCC(=O)NCCc3ccccc3)nn2)c1	none
CCOCCCNC(=O)/C(C#N)=C/c1ccc([N+](=O)[O-])o1	SMARCA2 activ 12 | SMARCA2 act conf inactive | VP16 Luc act inactive
Cc1ccc(-n2c(C)cc(-c3csc(N)n3)c2C)cc1	SMARCA2 activ 12 | SMARCA2 act conf inactive | VP16 Luc act inactive
C[C@H](CO)N1C[C@H](C)[C@@H](CN(C)C(=O)Nc2ccccc2F)Oc2ncc(Br)cc2C1=O	none
CN(C)c1ccc(NC(=O)c2ccc([N+](=O)[O-])cc2Cl)cc1	hgDAF12 agonist 12, SMARCA2 activ 9.7 | SMARCA2 act conf 7.9 | VP16 Luc act 12
CCc1ccc(N2C=C(C(=O)OC)C(c3ccccc3F)C(C#N)=C2N)cc1 (stereo unspecified)	none
CC(=O)NCCNc1nc2cc(-c3cc(F)ccc3C)sc2c(=O)n1C	none
COc1ccc(S(=O)(=O)NCc2cccnc2)cc1C(=O)N1CCCCC1	SMARCA2 activ 9.8 | SMARCA2 act conf inactive | VP16 Luc act inactive
C/C(=N\NC(=O)c1nn(C)cc1Cl)c1ccncc1	SMARCA2 activ 9.5 | SMARCA2 act conf inactive | VP16 Luc act inactive
O=C(CSc1nnc(-c2ccccc2)n1-c1ccc(Cl)cc1)c1ccc(F)cc1	none
C[C@H](O)[C@@H]1C(=O)N2CCc3ccc(N4CCN(C)CC4)cc3[C@@H]2C[C@@H]1N(C)C(=O)Nc1cc(Cl)cc(Cl)c1	none
CN(C)CCCNC(=O)c1ccccn1	SMARCA2 activ 8.4 | SMARCA2 act conf inactive | VP16 Luc act inactive
CCC[C@H]1[C@@H](NC(=O)C(c2ccccc2)c2ccccc2)CC[C@@]23CCCN2C(=O)CCC[C@@H]13	none (no result: DAX1 StAR inh, SMARCA2 activ)
CN(C)CCNc1cccc2sc3ccc(O)cc3c(=O)c12	SMARCA2 activ 16 | SMARCA2 act conf 31 | VP16 Luc act 8.4
Cc1ccccc1-c1nnc(-c2ccc(Cl)cc2)o1	none
Cc1cccc(NC(=O)c2ccco2)c1C	none
CCC(C)CN1C(=O)CSCC1(C)C(=O)Nc1c(C)cccc1C (stereo unspecified)	none
CCC[C@H]1[C@@H](NC(=O)c2ccc(C)cc2)CC[C@@]23CCCN2C(=O)CCC[C@@H]13	none (no result: DAX1 StAR inh, SMARCA2 activ)
O=C(Nc1ccc(F)cc1)C(CCc1ccccc1)N1CCN(C(=O)c2ccco2)CC1 (stereo unspecified)	SMARCA2 activ 8.7 | SMARCA2 act conf inactive | VP16 Luc act inactive
CC1(C)OC2CC3C4CCC5=CC(=O)C=CC5(C)C4(F)C(O)CC3(C)C2(C(=O)CO)O1 (stereo unspecified)	none
CCOC(=O)[C@]12CCCC=C1N(Cc1ccc(OC)cc1)C(=O)[C@@H]2CC(=O)N1CCSCC1	none

Compound activity: PubChem BioAssay, The Scripps Research Institute Molecular Screening Center
